Measurements: PubChem BioAssay (NCATS)
“And” between values parts separate entries of the source, which are not always exact repeats. Identical values can stand only once. Inconclusive results are not listed. The source made the active and inactive calls. Calls follow the shape of the dose curve; as a rule, active = well fitted curve in the direction sought with a large enough effect; inconclusive = small, poorly fitted or top-dose-only effect, or another doubt; inactive = no such curve, though single readings can be large; an effect the other way counts as inactive or inconclusive.

What was measured:
HEK293 = experiment: Cytotoxic Profiling of Annotated Libraries Using Quantitative High-Throughput Screening (AID 1296008); settings: Five cell lines viability, CellTiter-Glo ATP luminescence, 48-72 h; max response: hits give low values; also: nearly all actives have a fitted effect of over 60% in size; also: potency is read from the fitted curve at half-maximal effect
Procedure, shortened: (§1)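 Cytotoxicity was measured as CellTiter-Glo ATP luminescence, read after 10 min at room temperature. Compound treatment of the cells lasted 48 or 72 hr at 37 degrees Celsius in a qHTS format.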

HaCat [1] = experiment: as above; settings: Five cell lines viability, CellTiter-Glo ATP luminescence, 48-72 h; hits give low values
Procedure, shortened: as §1

KB-3-1 = experiment: as above; settings: Five cell lines viability, CellTiter-Glo ATP luminescence, 48-72 h; max response: hits give low values
Procedure, shortened: as §1

NIH3T3 [2] = experiment: as above; settings: Five cell lines viability, CellTiter-Glo ATP luminescence, 48-72 h; max response: hits give low values
Procedure, shortened: as §1

C33A = experiment: Primary qHTS to identify gynecologic anti-cancer compounds using libraries of approved drugs and bioactive compounds (AID 1345084); settings: Gynecologic cancer cell panel viability, ATPlite luminescence, 48 h; series mostly up to 57.5 µM; also: nearly all actives have a fitted effect of over 55% in size; also: potency is read from the fitted curve at half-maximal effect
Procedure, shortened: (§2)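 In this quantitative HTS, cell killing is estimated from loss of ATP-dependent luciferase light. Cells see five compound concentrations over a 48 h exposure.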

CAOV3 = experiment: as above; settings: Gynecologic cancer cell panel viability, ATPlite luminescence, 48 h; series mostly up to 57.5 µM
Procedure, shortened: as §2

CASKI = experiment: as above; settings: Gynecologic cancer cell panel viability, ATPlite luminescence, 48 h; series mostly up to 57.5 µM
Procedure, shortened: as §2

HeLa = experiment: as above; settings: Gynecologic cancer cell panel viability, ATPlite luminescence, 48 h; series mostly up to 57.5 µM
Procedure, shortened: as §2

CRL-7250 = normal cell line; experiment: Cytotoxic Profiling of Annotated Libraries Using Quantitative High-Throughput Screening (AID 1296008); settings: Five cell lines viability, CellTiter-Glo ATP luminescence, 48-72 h; hits give low values; also: nearly all actives have a fitted effect of over 60% in size; also: potency is read from the fitted curve at half-maximal effect
Procedure, shortened: as §1

HEK293T [3] = experiment: qHTS assay to identify novel small-molecules to repurpose for Merkel cell carcinoma treatment (AID 1296009); settings: MCC and control cell lines, CellTiter-Glo viability, 72 h; at 44.8 µM (top of the series); also: nearly all actives have a fitted effect of over 60% in size
Procedure, shortened: (§3)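 Cell viability measured by CellTiter-Glo following 72 hr compound treatment at 37 degree celsius, with NPC and MIPE libraries tested in 8- and 11-point concentration series.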

MCC-13 = experiment: as above; settings: MCC and control cell lines, CellTiter-Glo viability, 72 h; series mostly up to 46 µM
Procedure, shortened: as §3

MCC-26 = experiment: as above; settings: MCC and control cell lines, CellTiter-Glo viability, 72 h; series mostly up to 46 µM
Procedure, shortened: as §3

MKL-1 = experiment: as above; settings: MCC and control cell lines, CellTiter-Glo viability, 72 h; series mostly up to 46 µM
Procedure, shortened: as §3

MKL-2 = experiment: as above; settings: MCC and control cell lines, CellTiter-Glo viability, 72 h; series mostly up to 46 µM
Procedure, shortened: as §3

UISO = experiment: as above; settings: MCC and control cell lines, CellTiter-Glo viability, 72 h; series mostly up to 46 µM
Procedure, shortened: as §3

WaGa = experiment: as above; settings: MCC and control cell lines, CellTiter-Glo viability, 72 h; series mostly up to 46 µM
Procedure, shortened: as §3

Es-2 = experiment: Primary qHTS to identify gynecologic anti-cancer compounds using libraries of approved drugs and bioactive compounds (AID 1345084); settings: Gynecologic cancer cell panel viability, ATPlite luminescence, 48 h; series mostly up to 57.5 µM; also: nearly all actives have a fitted effect of over 55% in size; also: potency is read from the fitted curve at half-maximal effect
Procedure, shortened: as §2

Hek293T [4] = experiment: as above; settings: Gynecologic cancer cell panel viability, ATPlite luminescence, 48 h, control line for the selectivity index; series mostly up to 57.5 µM
Procedure, shortened: as §2

HACAT [5] = experiment: qHTS assay to identify novel small-molecules to repurpose for Merkel cell carcinoma treatment (AID 1296009); settings: MCC and control cell lines, CellTiter-Glo viability, 72 h; at 44.8 µM (top of the series); also: nearly all actives have a fitted effect of over 60% in size
Procedure, shortened: as §3

NIH3T3 [6] = experiment: as above; settings: MCC and control cell lines, CellTiter-Glo viability, 72 h; at 44.8 µM (top of the series)
Procedure, shortened: as §3
% is scaled to controls: 0 for no effect and ±100 for the full control effect.

CC(=O)Nc1ccc(NC(=S)NC(=O)c2ccc(C(C)(C)C)cc2)cc1
inactive: max response (HaCat [1]) -11.2% | Potency (C33A) | Potency (CAOV3) | Potency (CASKI) | Potency (HeLa)
active: Potency (HEK293) 651 nM | Potency (KB-3-1) 4.11 µM | Potency (NIH3T3 [2]) 16.4 µM

O=C(OCc1ccccc1)c1ccc(O)cc1
inactive: max response (CRL-7250) -9.5% | outcome (HEK293) | max response (KB-3-1) 2.26% | max response (NIH3T3 [2]) 0.27% | outcome (HEK293T [3]) | outcome (MCC-13) | outcome (MCC-26) | outcome (MKL-1) | outcome (MKL-2) | outcome (UISO) | outcome (WaGa) | Potency (C33A) | Potency (CAOV3) | Potency (CASKI) | Potency (Es-2) | Potency (HeLa) | Potency (Hek293T [4])

COc1ccc2nc(NC(=O)Nc3ccccc3)sc2c1
inactive: max response (CRL-7250) 1.89% | outcome (HaCat [1]) | max response (NIH3T3 [2]) -17.1% | outcome (HACAT [5]) | outcome (MCC-13) | outcome (MCC-26) | outcome (MKL-1) | outcome (MKL-2) | outcome (UISO)
active: Potency (CASKI) 12.6 µM | Potency (Es-2) 8.91 µM | Potency (Hek293T [4]) 14.1 µM

Oc1cccc(O)c1O
inactive: max response (KB-3-1) 0.0163%

CCOC(=O)c1cc(-c2ccccc2)nc2ccc(C)cc12
inactive: max response (KB-3-1) 3.5%

CO
inactive: max response (KB-3-1) 17.7%

O=C(O)Cc1cc(I)c(Oc2ccc(O)c(I)c2)c(I)c1
inactive: outcome (CRL-7250) | outcome (HaCat [1]) | max response (KB-3-1) 1.68% and -7.08% | outcome (NIH3T3 [2]) | outcome (HACAT [5]) | outcome (NIH3T3 [6]) | Potency (C33A) | Potency (CAOV3) | Potency (CASKI) | Potency (Es-2) | Potency (HeLa) | Potency (Hek293T [4])

Oc1ccc(/C=C/c2cc(O)cc(O)c2)cc1
inactive: max response (CRL-7250) -2.32% | max response (HEK293) -3.47% | max response (KB-3-1) 36.2% | outcome (MCC-13) | outcome (MCC-26) | outcome (MKL-1) | outcome (UISO)
active: Potency (Es-2) 25.1 µM

COc1ccc2c(c1)N(C[C@H](C)CN(C)C)c1ccccc1S2
inactive: max response (KB-3-1) -8.39%

C/C(=C\C(=O)OCCCCCCCCC(=O)O)C[C@@H]1OC[C@H](C[C@@H]2O[C@H]2[C@@H](C)[C@H](C)O)[C@@H](O)[C@H]1O
inactive: max response (CRL-7250) 4.39% | max response (HEK293) -15.8% | max response (HaCat [1]) -2.01% | max response (KB-3-1) -2.38% | max response (NIH3T3 [2]) -3.66% | Potency (C33A) | Potency (CAOV3) | Potency (CASKI) | Potency (Es-2) | Potency (HeLa) | Potency (Hek293T [4])

c1ccc2c(c1)Sc1ccccc1N2CCN1CCCC1
inactive: max response (KB-3-1) -12.7%

CCC(C(=O)NC(N)=O)c1ccccc1 (configuration not stated)
inactive: max response (KB-3-1) 4%

O=[N+]([O-])c1c(Cl)cccc1-c1c[nH]cc1Cl
inactive: max response (KB-3-1) 2.84%

CC(C)(C)c1ccc(CN2CCN(C(c3ccccc3)c3ccc(Cl)cc3)CC2)cc1 (configuration not stated)
inactive: max response (CRL-7250) 1.08% | outcome (HaCat [1]) | outcome (NIH3T3 [2]) | outcome (HACAT [5]) | outcome (NIH3T3 [6]) | Potency (C33A) | Potency (CAOV3) | Potency (CASKI) | Potency (Es-2) | Potency (HeLa) | Potency (Hek293T [4])

C=C1CC[C@H](O)CC1=C/C=C1\CCC[C@]2(C)[C@@H]([C@H](C)/C=C/[C@H](C)C(C)C)CC[C@@H]12
inactive: max response (CRL-7250) -11.3% | outcome (HaCat [1]) | max response (KB-3-1) 7.88% and 8.32% | outcome (HACAT [5]) | Potency (C33A) | Potency (CAOV3) | Potency (CASKI) | Potency (Es-2) | Potency (HeLa) | Potency (Hek293T [4])

CNC(=O)[C@H](Cc1c[nH]c2ccccc12)NC(=O)[C@@H](CC(=O)NO)CC(C)C
inactive: max response (KB-3-1) -8.09%

NC(=O)Oc1ccc(Cc2ccccc2)cc1
inactive: max response (KB-3-1) 11.9%

CC1CC(O)CC(C)(C)C1 (configuration not stated)
inactive: max response (KB-3-1) 4.01%

Cc1nc(NS(=O)(=O)c2ccc(N)cc2)nc(C)c1Br
inactive: max response (KB-3-1) 9.38%

CC(=O)Oc1cccc2c1C(=O)c1c(OC(C)=O)cc(C(=O)O)cc1C2=O
inactive: max response (CRL-7250) -18.7% | outcome (HaCat [1]) | max response (KB-3-1) -2.72% | outcome (HACAT [5]) | outcome (MCC-13) | outcome (MCC-26) | outcome (MKL-1) | outcome (MKL-2) | outcome (UISO) | Potency (C33A) | Potency (Es-2) | Potency (HeLa)
